Compound activity (PubChem)
Wnt act = activates Wnt/beta-catenin signaling in a reporter cell assay. activator, plate reader. activation, % at 9.35 µM. hit rate 1.2% among 300,000; in the data active means activation above about 30%, passing the limit was not always enough; inconclusive means no clear call, values can overlap the other calls
PvdQ inh = P. aeruginosa PvdQ acylase inhibition; purified PvdQ acylase, fluorescence plate reader; inhibition, % at 10 µM; hit rate 0.063% among 340,000; AID 488965; in the data active means inhibition above about 30%, passing the limit was not always enough; inconclusive means no clear call, values can overlap the other calls
MITF act = MITF TRPM1 promoter activation in melanoma cells; activation, % at 12.5 µM; SK-MEL-5 TRPM1-promoter luciferase, 24 h; % of positive control, neutral wells = 0; hit rate 0.75% among 300,000;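 active means mean activation of at least 80% with every replicate also reaching 80%; inconclusive means mean reaches 80% but some replicate falls short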
Glyco luc inh = blocks N-linked glycosylation in D54 reporter cells; D54 ERlucT glycosylation luciferase reporter, 24 h; percent of 100 nM tunicamycin response; reporter increase, % at 12.5 µM; hit rate 0.23% among 360,000; AID 588692;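 active means mean luciferase reporter signal, scaled so untreated is 0 and the glycosylation-blocking control 100, at or above a set limit in every replicate; inconclusive means mean reaches the limit but not every replicate does; inactive means mean below the limit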;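 further: luciferase carries N-glycosylation sites so blocking glycosylation raises the light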
esBAF inh = inhibitors of esBAF chromatin remodeling in mouse ES cells; reporter increase, % at 12.5 µM; Bmi1-luciferase knock-in reporter, 24 h; 100% = twice the neutral-well signal; hit rate 2% among 350,000; in the data active means activation above about 40%; inconclusive means no clear call, values can overlap the other calls;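 further: a rise in the Bmi1 reporter signal indicates esBAF inhibition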
Vif imaging = inhibitors of HIV Vif; hit rate 0.35% among 340,000; HEK293T cells, Vif self-association by quenched fluorescence, imaging, 24 h; AID 602346; inhibition, % at 7.49 µM; in the data active means inhibition above about 50%, passing the limit was not always enough; inconclusive means no clear call, values can overlap the other calls; inactive means below about 31%
Of the large screens only hits and unclear results are named; the others gave an inactive call. Hits are enriched below; roughly 2.9% of the tested compounds scored in any of these assays.

CSc1ncccc1C(=O)OCC(=O)NC(C)(C)C	Vif imaging 52
COc1ccc(C(=O)N2CCN(c3ccc(F)cc3)CC2)cc1S(=O)(=O)NC1CC1	esBAF inh 49.5
O=C(c1ccc2ccccc2c1)N1CCc2ccccc21	esBAF inh 64
CCn1c(C)cc(C(=O)COC(=O)c2cccnc2SC)c1C	esBAF inh 53
COc1cccc(NC(=O)Cc2ccccc2)c1	Wnt act inconclusive, esBAF inh 64
CN1c2ccc(Br)cc2[C@@H]2[C@@H](CCN2C(=O)C2CCCCC2)[C@@H]1CO	none (no result: Wnt act, PvdQ inh, MITF act, Glyco luc inh, Vif imaging)
COc1ccc2c(c1)C(=O)N1[C@H]3c4cc(Br)ccc4OC[C@@H]3[C@H](c3ccccc3)[C@]1(C)C(=O)N2	Glyco luc inh 37 (no result: Wnt act)
CC(C)(C)c1csc(NC(=O)Cc2ccc(S(=O)(=O)N3CCOCC3)s2)n1	esBAF inh 43 (no result: Vif imaging)
CC(=O)c1cccc(NC(=O)CCCOc2ccc(C)cc2)c1	none
Cc1ccc(C(=O)/C=C\C(=O)c2ccc(C)cc2)cc1	none (no result: esBAF inh)
COc1ccccc1OCC(=O)N/N=C1\CCCCc2ccccc21	none
CC(=O)N1[C@H](CO)[C@@H](c2ccc(-c3cccc(F)c3)cc2)[C@H]1CNC(=O)C1CC1	none (no result: Wnt act, PvdQ inh, MITF act, Glyco luc inh, Vif imaging)
Cc1ccc(SCc2nc(-c3ccccc3)no2)cc1	none
Cc1cc(C(=O)CSc2ccc(F)cc2)cc(C)c1OC(=S)N(C)C	none
COc1cccc(C=NNc2nc3ccccc3s2)c1OC	Wnt act 50.9 (no result: esBAF inh)
CCC(C)NC(=O)c1ccc2c(Cl)c3c(nc2c1)CCC3 (stereo not drawn)	Wnt act 42, esBAF inh 53
O=C(C[C@H]1CC[C@H](NC(=O)Nc2ccc(F)cc2)[C@H](CO)O1)NCCN1CCCC1	none (no result: Wnt act, PvdQ inh, MITF act, Glyco luc inh, Vif imaging)
S=C(Nc1ccccc1Cl)N1CCC(c2ccccc2)C1 (stereo not drawn)	none (no result: esBAF inh)
C[C@H](O)C#Cc1ccc([C@@H]2[C@H](CO)N3CCCCN(C(=O)c4cccc(F)c4)C[C@@H]23)cc1	none (no result: Wnt act, PvdQ inh, MITF act, Glyco luc inh, Vif imaging)
CCNC(=O)C[C@H]1CC[C@H]2[C@@H](COc3ccc(NC(=O)c4ccccc4Cl)cc3C(=O)N2C)O1	none (no result: Wnt act, PvdQ inh, MITF act, Glyco luc inh, Vif imaging)
COc1cc2c(cc1NC(=O)c1ccco1)CCCC2	esBAF inh 76 (no result: Vif imaging)
COCC(=O)N1C[C@H](C)[C@@H](OC)CN(C)C(=O)c2cc(NC(=O)c3cc(C)on3)ccc2OC[C@H]1C	none (no result: Wnt act, PvdQ inh, MITF act, Glyco luc inh, Vif imaging)
Cc1cc(C(=O)Nc2ccc(Br)cc2)cs1	Wnt act 45 (no result: esBAF inh)
COc1ccc(C(O)c2nc(-c3ccc(N(C)C)cc3)cs2)cc1 (stereo not drawn)	esBAF inh inconclusive (no result: PvdQ inh, MITF act)
Nc1nc(N)nc(-c2cccc(Br)c2)n1	Wnt act 36
O=C(Nc1ccc(O)cc1)c1cc2ccccc2c(=O)s1	MITF act 100, esBAF inh 49
COc1ccc2nc(NC(=O)c3ccc4ncsc4c3)sc2c1	MITF act inconclusive, esBAF inh 67 (no result: Wnt act)
Clc1cccc(CNc2ccn3nc(-c4ccc(OCCN5CCOCC5)cc4)cc3n2)c1	none (no result: PvdQ inh, MITF act, Vif imaging)
CN(C)c1ccc(C(=O)Nc2cccc(S(=O)(=O)NC3=NCCCCC3)c2)cc1	esBAF inh 61.8
C[C@H](CO)N1C[C@H](C)[C@@H](CN(C)S(=O)(=O)c2ccc(F)cc2)Oc2ccc(NC(=O)CCCN(C)C)cc2C1=O	none (no result: Wnt act, PvdQ inh, MITF act, Glyco luc inh, Vif imaging)
COc1ccc(N2CCN(c3cc(C)c4ccc(O)cc4n3)CC2)cc1	none (no result: MITF act)
O=C(COC(=O)CC1CCCC1)Nc1cc2c(cc1Cl)C(=O)c1ccccc1C2=O	Wnt act 39, esBAF inh 50 (no result: Vif imaging)
O=C(NCC1CCOCC1)c1ccc2nc(Cc3cccc(Cl)c3)oc2c1	esBAF inh 46
Cn1c(=NN=Cc2ccccc2OCCO)sc2ccccc21	Wnt act 43, esBAF inh 56 (no result: PvdQ inh, MITF act)
CO[C@@H]1CN(C)C(=O)c2cc(NS(=O)(=O)c3ccc(Oc4ccccc4)cc3)ccc2OC[C@H](C)NC[C@H]1C	none (no result: Wnt act, PvdQ inh, MITF act, Glyco luc inh, Vif imaging)
C[C@@H]1CN([C@H](C)CO)C(=O)c2cc(-c3ccccc3F)cnc2O[C@H]1CN(C)Cc1cccc(C(=O)O)c1	none (no result: Wnt act, PvdQ inh, MITF act, Glyco luc inh, Vif imaging)
